# According to PubChem BioAssay (Tox21):
# Values joined by “and” are separate entries in the source; they are usually repeats but may differ in a detail not shown here. Identical values can stand only once. Records with an inconclusive call do not appear. Where a call stands in place of a potency, no number is given. Active and inactive are the calls of the source. Calls follow the shape of the dose curve; as a rule, active = well fitted activation curve with a large enough effect in the signal ratio in the repeat runs (not every such curve was filed as active); inconclusive = weak or mixed curves, or effect the other way; inactive = flat fitted curve, though single readings scatter; the % refers to the signal ratio.
# Biological target: Estrogen receptor beta (Homo sapiens) (UniProt Q92731)
# Assay: qHTS assay to identify small molecule agonists of the estrogen receptor beta (ER-beta) signaling pathway (AID 1259377)
# Details: ER-beta-UAS-bla HEK293T, beta-lactamase FRET ratio, 16 h; series mostly up to 92.4 µM
# From the text: U.S. Tox21 Program National Center for Advancing Translational Sciences [NCATS] NIH Chemical Genomics Center [NCGC] U.S. Environmental Protection Agency [EPA] National Institutes of Environmental Health Sciences [NIEHS] National Toxicology Program [NTP] U.S. Food and Drug Administration [FDA] Tox21 Assay Overview: Estrogen receptor (ER), a nuclear hormone receptor, plays an important role in development, metabolic homeostasis and reproduction. Two subtypes of ER, ER-alpha and ER-beta, have similar expression patterns with some uniqueness in both types. Endocrine disrupting chemicals (EDCs) and their interactions with steroid hormone receptors like ER causes disruption of normal endocrine function. To identify the compounds that activate ER signaling, an ER beta-UAS-bla GripTite cell line (Life technologies, Madison, WI, USA) containing a beta-lactamase reporter gene under the control of an Upstream Activator Sequence (UAS) was used to screen Tox21 10K compound library.
# Tox21 Assay Protocol Summary: ER-beta-UAS-bla HEK293T cells were dispensed at 2,000 cells/5 uL of assay medium containing 2% charcoal stripped FBS per well into black wall/clear-bottom 1536-well plates using a Multidrop Combi (ThermoFisher Scientific, Waltham, MA) dispenser. After the assay plates were incubated at a 37C and 5% CO2 for 6 hr, 23 nL of compounds dissolved in DMSO, positive controls or DMSO only was transferred to the assay plate by a Pintool station (Kalypsys, San Diego, CA). The plates were incubated at 37C and 5% CO2 for 16 hr. Then 1 uL of LiveBLAzerTM B/G FRET substrate was added using a BioRAPTR FRD (Flying Reagent Dispenser, Aurora Discovery, San Diego, CA). After the plates were incubated at room temperature for 2 hours, fluorescence intensity was measured by an Envision plate reader (PerkinElmer, Shelton, CT).
# Potency is read from the fitted curve at half-maximal effect.
# Sequence of Estrogen receptor beta (Homo sapiens) (Q92731 whole entry, looked up): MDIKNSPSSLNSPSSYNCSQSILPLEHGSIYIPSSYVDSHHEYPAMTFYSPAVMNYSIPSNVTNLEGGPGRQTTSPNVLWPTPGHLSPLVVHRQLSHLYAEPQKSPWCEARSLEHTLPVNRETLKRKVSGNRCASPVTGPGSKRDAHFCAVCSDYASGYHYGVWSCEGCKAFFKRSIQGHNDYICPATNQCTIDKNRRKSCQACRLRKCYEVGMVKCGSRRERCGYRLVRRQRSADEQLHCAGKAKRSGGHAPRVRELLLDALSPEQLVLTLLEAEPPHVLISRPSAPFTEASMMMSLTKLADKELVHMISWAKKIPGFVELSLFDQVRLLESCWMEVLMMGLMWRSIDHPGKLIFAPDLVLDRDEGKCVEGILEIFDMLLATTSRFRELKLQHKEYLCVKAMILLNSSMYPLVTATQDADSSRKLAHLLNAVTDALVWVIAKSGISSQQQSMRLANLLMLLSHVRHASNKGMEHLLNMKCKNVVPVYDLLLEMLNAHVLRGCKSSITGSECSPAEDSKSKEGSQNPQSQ
Compound,Potency,activation
NC(=O)c1cccc([N+](=O)[O-])c1,inactive,
C=Cc1cccc(C)c1,inactive,
CCCCCCCCCCCCOC(=O)c1ccc(O)cc1,inactive,
Cc1c(C)c([N+](=O)[O-])c(C(C)(C)C)c([N+](=O)[O-])c1C,inactive,
O=C(O)[C@H](O)[C@@H](O)[C@H](O[C@@H]1O[C@H](CO)[C@H](O)[C@H](O)[C@H]1O)[C@H](O)CO,inactive,
OCC(F)(F)F,inactive,
C=CCn1c(=O)n(CC=C)c(=O)n(CC=C)c1=O,inactive,
CCN(CC)c1ccc2c(-c3ccc(S(=O)(=O)O)cc3S(=O)(=O)[O-])c3ccc(=[N+](CC)CC)cc-3oc2c1,inactive,
S=c1nccc[nH]1,inactive,
Nc1ccc(Oc2ccc(Cl)cc2)cc1,inactive,
O=C(O)Cc1ccc2c(c1)C(=O)c1ccccc1CO2,inactive,
Cc1nc(-c2ccc(Cl)cc2)oc1COC(C)(C)C(=O)O,inactive,
FC(F)(F)c1cccc(Cl)c1,inactive,
CCCCCCCC/C=C\CCCCCCCCN,inactive,
CCCCCC/C=C\CCCCCCCC(=O)O,inactive,
CC(CCc1ccccc1)NCC(O)c1ccc(O)c(C(N)=O)c1 (stereo not given),inactive,
C=C(C)c1cccc(C(=C)C)c1,inactive,
CN1CCCCC1CCN1c2ccccc2Sc2ccc(S(C)=O)cc21 (stereo not given),inactive,
CCCCOC(=O)CO,inactive,
CC(C)Cn1cnc2c(N)nc3ccccc3c21,,4.64% [at 19 µM] (inactive)

Compound,Potency,activation
COc1cc2nc(N3CCN(C(=O)c4ccco4)CC3)nc(N)c2cc1OC,,-0.974% [at 19 µM] (inactive)
C/C=C/C=C/COC(=O)C(C)C,inactive,
Sc1nc2ccccc2s1,inactive,
CC(=O)Oc1cc2c(s1)CCN(C(C(=O)C1CC1)c1ccccc1F)C2 (stereo not given),inactive,
OCCN1CCN(CCCN2c3ccccc3Sc3ccc(C(F)(F)F)cc32)CC1,inactive,
Oc1ccccc1O,22 µM (active) and 24.3 µM (active),
c1ccc(C(O[C@@H]2CCCN(CCc3ccc4c(c3)OCO4)C2)c2ccccc2)cc1,inactive,
COCCOc1cc2cc(C(=O)NC3CCN(C(C)C)CC3)n(CC(=O)Nc3ccc(Cl)cn3)c2cn1,inactive,
[Cl][Pt-2]([Cl])([Cl])[Cl],inactive,
O=C1CCCCCCCCCCCCCCCO1,inactive,
CC(C)(C)NSc1nc2ccccc2s1,inactive,
COC(C)=O,inactive,
CCCC1CCC(=O)CC1,inactive,
CCC(=O)OC(=O)CC,inactive,
COC(=O)c1ccccc1C,inactive,
O=C(Nc1ccc2c(O)c(N=Nc3ccc(N=Nc4ccc(S(=O)(=O)O)cc4)cc3)c(S(=O)(=O)O)cc2c1)c1ccccc1,inactive,
Clc1ccnc(Cl)n1,inactive,
CC/C=C\CCCCCO,inactive,
O=C(O)c1ccc2cc(C(=O)O)ccc2c1,inactive,
[Cu+],inactive,
